Source: PubChem
An excerpt weighted towards active compounds, which were near 2.2% of everything screened.
PLC-gamma1 inh – PLC-gamma1 (human) inhibition, primary screen; purified PLC-gamma1, fluorogenic substrate, fluorescence; inhibition, % at 12.2 µM; 370,000 tested, 0.84% active; in the data active means inhibition above about 9.5%
FAS-TE inh – blocks the thioesterase domain of human fatty acid synthase; inhibition, % at 15 µM; AID 602261; P49327; 360,000 tested, 0.67% active; recombinant FAS-TE, OMFH fluorogenic substrate, fluorescence endpoint;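 active means compounds whose normalised, plate-corrected inhibition of enzyme fluorescence in the single-dose primary screen is 50% or more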;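 further: 0% = DMSO with enzyme and 100% = substrate without enzyme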
Cardio protect – modulators protecting cardiomyocytes from myocardial damage. H9c2 cardiomyocytes, H2O2 injury protection, ATPLite, 2 h. AID 588492. protection from H2O2 cell death, % at 20 µM. 360,000 tested, 0.63% active;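 active means compounds giving at least 50% protection of heart cells from peroxide-induced death in the single-dose screen, raw or plate-pattern-corrected value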;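 further: 0% = DMSO wells with peroxide and 100% = DMSO wells without peroxide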
PLC-beta3 inh – blocks human PLC-beta3 enzyme activity. Q01970. Purified PLC-beta3, fluorogenic substrate, fluorescence. inhibition, % at 12.2 µM. 370,000 tested, 0.18% active. AID 720704; in the data active means inhibition above about 11%;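 further: 0% = median of compound wells on plate and 100% = full blocker control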
* hit, by the source's call; i = inactive; · = no result shown.

SMILES | PLC-gamma1 inh | FAS-TE inh | Cardio protect | PLC-beta3 inh
CC1=NN(c2ccccc2)C(=O)/C1=C\c1ccc(Oc2ccc([N+](=O)[O-])cc2[N+](=O)[O-])cc1 | 20* | 7 | -16 | 4
CCCN(CC1CC1)C(=O)CNc1nnnn1-c1ccccc1 | 1 | · | · | 4
O=C(COC(=O)Cc1n[nH]c(=O)c2ccccc12)Nc1ncc(Cl)cc1Cl | -4 | -6 | 67* | -4
Cc1cc(C)cc(OCC(=O)Nc2cccc(-c3nnc(-c4ccco4)o3)c2)c1 | -1 | 32 | 54* | 1
O=C(COc1ccc(F)cc1)N/N=C/c1cccc2cccnc12 | 0 | 1 | 54* | -7
O=C(NC1CCC1)C1CCC(=O)N(Cc2ccccc2F)C1 (stereo unspecified) | 4 | -3 | 3 | 0
COc1nnc(-c2ccc(C)c(S(=O)(=O)NC(C)(C)CO)c2)c2ccccc12 | 0 | -4 | 4 | -9
CCn1c(/C=C/c2ccc(O)c(O)c2)nc2ccccc2c1=O | -210 | 2 | 70* | -238
Cc1cc(OCCCn2ccnc2)ccc1[N+](=O)[O-] | 5 | -4 | 1 | 2
COc1cc(C(=O)NCc2ccccc2)ccc1OC(F)F | -3 | -1 | -1 | -1
COc1cc(/C=N/n2nnnc2Nc2ccccc2)cc(OC)c1OC | · | 18 | 85* | ·
O=C(Oc1ccc2c(-c3ccccc3)cc(=O)oc2c1)C1CCCCC1 | -308 | 21 | 88* | -342
O=C(NCCc1ccccc1)OCc1cn(Cc2ccc(F)c(F)c2)nn1 | -3 | · | · | -2
O=C(CSc1nnc(COc2ccccc2)n1-c1ccc(Cl)cc1)Nc1ccc(OCc2ccccc2)cc1 | -3 | · | · | 1
COC(C/C=C\[C@H](O)[C@@H](C)OCc1ccccc1)OC | 3 | -8 | 7 | 12*
COc1cc(/C=C/C(=O)CC(=O)/C=C/c2ccc(O)c(OC)c2)ccc1O | -126 | 8 | 75* | -180
COC(=O)[C@]12C[C@H](CC(=O)NCc3ccc(C)o3)C(=O)N(CCC3=CCCCC3)C1=C[C@H](C1CCCC1)O[C@@H]2C | -2 | · | · | -1
CCc1nc2ccccc2c(=O)n1/N=C/c1ccc(OC)cc1 | -85 | 0 | 0 | -4
Cc1nn(-c2ccc(F)cc2)c2nc(N)c(C#N)c(-c3ccc(O)c(O)c3)c12 | -36 | 14 | 77* | -45
CC[C@@]12C(=O)N(c3cccc(F)c3)C(=O)N1[C@H](c1cccc(C)c1)[C@@H]1C(=O)N(Cc3ccccc3)C(=O)[C@@H]12 | 1 | 16 | -3 | 1
COc1cc2c(cc1OC)C(c1cccs1)N(C(=O)c1cccnc1)CC2 (stereo unspecified) | 9.9* | 1 | 10 | 4
O=C(Nc1nc(-c2ccccn2)cs1)c1ccccc1-n1cnnn1 | -2 | -1 | 63* | -23
CC(C)(C)OC(=O)NCCCCCNC(=O)c1nc[nH]c1C(=O)NCC(=O)OCc1ccccc1 | -1 | 29 | 20 | 1
C[C@@H]1COc2cc(N3CCN(Cc4ccccc4F)CC3)ccc2S(=O)(=O)N1 | 9.8* | -8 | · | 5
COc1ccc(-c2cc(=O)oc3cc(OC(=O)C4CCCCC4)ccc23)cc1 | -278 | 19 | 52* | -277
SMILES | PLC-gamma1 inh | FAS-TE inh | Cardio protect | PLC-beta3 inh
COC(=O)c1cc(=O)n(Cc2ccco2)c(=Nc2ccccc2)s1 | -2 | · | · | -1
Cc1cccc([C@@H]2[C@@H]3C(=O)N(Cc4ccccc4)C(=O)[C@@H]3[C@]3(C)C(=O)N(c4cccc(Cl)c4)C(=O)N23)c1 | 1 | 23 | -2 | 1
O=C(CCC(=O)Nc1ccc(F)cc1)N/N=C/c1ccc(O)cc1O | -39 | -6 | 74* | -40
NC(=O)c1nsc(C(=O)N(c2ccccc2)C(C(=O)NCc2ccc(F)cc2)c2ccc(O)cc2)c1N (stereo unspecified) | -148 | 20 | 50* | -246
COc1cc(C(=O)NNC(=O)c2ccc3ccccc3n2)cc(OC)c1OC | -36 | -6 | 61* | -41
Cc1ccc2nc(SCc3ccc([N+](=O)[O-])cc3)nc(C)c2c1 | 0 | 36 | -10 | 2
CC(=O)Nc1sc2c(c1-c1nc3ccccc3s1)CNC2 | i | · | · | i
COc1cc2c(cc1OC)[C@@H]1Cc3cc4c(cc3[C@H](C2)N1C)OCO4 | -3 | -11 | 4 | 2
Cc1cccc(NC(=O)NCCN2CCN(c3ccccc3)CC2)c1C | 1 | -6 | 0 | -2
COc1ccc(-c2cc(-c3nnc(COC(=O)c4ccncc4)o3)c3ccccc3n2)cc1OC | -80 | 10 | 79* | -106
Oc1ccc(Br)cc1C=Nc1ccc2c3c(cccc13)CC2 | i | 11 | 87* | i
